Measured potencies and affinities stand elsewhere. Activity calls are given as the source filed them.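 The calls were made as follows: active = compounds lowering cell ATP signal with a fitted half-effect dose at most twice the top valid dose; inconclusive = flat curve with 30 to 70% signal loss, or bad fit; inactive = wrong direction, flat within 30%, or weaker than limit.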
Assay: viability loss in HEK293 kidney cells – cell-based, cherry-picks, set 5, cytotoxicity control, dose response (AID 1053117);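 also: more negative means greater loss of ATP signal and more cytotoxicity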
Conditions: HEK293T viability, CellTiter-Glo ATP luminescence, 72 h; series mostly up to 26 µM; activity change, negative = cytotoxicity: at the top concentration

| Compound | activity change, negative = cytotoxicity |
| --- | --- |
| CC(C)Cc1nnc(NC(=O)CSc2nc(N)cc(=O)[nH]2)s1 | -11.3% (inactive) |
| COc1ccc(-c2oc3ncnc(NCCCN4CCOCC4)c3c2-c2ccc(OC)cc2)cc1 | -10.4% (inactive) |
| CC(C)C(=O)Nc1ccc2c(c1)C(=O)N(C)[C@@H]1CC[C@H](CC(=O)O)O[C@@H]1CO2 | -14.7% [at 23.5 µM] (inactive) |
| COCC(=O)Nc1ccc2c(c1)C(=O)N(C)[C@@H]1CC[C@@H](CC(=O)NCc3ccccc3Cl)O[C@H]1CO2 | -10.4% [at 23.5 µM] (inactive) |
| COc1ccc([N+](=O)[O-])cc1NS(=O)(=O)c1ccc(C(=O)N2CCCC2)cc1 | -10.2% (inactive) |
| O=C(Nc1ccccc1F)N1C[C@H]2[C@@H](c3ccccc31)[C@@H](CO)N2C(=O)C1CC1 | -7.36% (inactive) |
| Cc1cc(C)c(S(=O)(=O)Nn2cnnc2)c(C)c1 | -20.2% (inactive) |
| O=C(CCNS(=O)(=O)c1cccc2nonc12)NC1CCCc2ccccc21 (centres undefined) | 10.6% (inactive) |
| O=C(CN1CCCC1)Nc1ccc(Oc2ccc(NC(=O)CN3CCCC3)cc2)cc1 | -22.4% (inactive) |
| COC(=O)C[C@H]1CC[C@H]2[C@H](COc3ccc(NC(=O)Cc4cccs4)cc3C(=O)N2C)O1 | -8.78% (inactive) |
| NC(=O)C1=C[C@H](c2coc3ccccc3c2=O)C[C@H](OCCCCO)O1 | 0.511% (inactive) |
| N#C[C@@H]1[C@H](c2ccccc2C2=CCCCC2)[C@H](CO)N1S(=O)(=O)c1ccccc1 | -14.8% (inactive) |
| Cc1ccc(S(=O)(=O)N2CC[C@@H]3[C@H](CO)Nc4ccc(-c5cccc(C(=O)N(C)C)c5)cc4[C@@H]32)cc1 | 0.347% [at 8 µM] (inactive) |
| N#Cc1ccc(-c2ccc3c(c2)[C@@H]2[C@@H](CCN2S(=O)(=O)c2cccc(F)c2)[C@@H](CO)N3)cc1 | -14.5% [at 23.5 µM] (inactive) |
| CCOc1ccccc1NC(=O)c1c(NC(=O)CCC(=O)O)sc2c1CCCCC2 | -13.1% (inactive) |
| COC(=O)c1cn(CC(=O)NCc2ccco2)c2ccccc12 | -15.6% (inactive) |
| COC(=O)c1c(NC(=O)CN2CCN(c3ccccc3Cl)CC2)sc(C)c1C | -32.1% (inactive) |

| Compound | activity change, negative = cytotoxicity |
| --- | --- |
| Cc1ccc(S(=O)(=O)N2CC[C@@H]3[C@H]2c2cc(-c4cccc(C(=O)N(C)C)c4)ccc2N[C@@H]3CO)cc1 | -11.6% [at 23.5 µM] (inactive) |
| COC(=O)C[C@H]1CC[C@@H]2[C@@H](COc3ccc(NC(=O)Cc4cccs4)cc3C(=O)N2C)O1 | -12.4% (inactive) |
| N#C[C@H]1[C@@H](c2ccccc2C2=CCCCC2)[C@@H](CO)N1S(=O)(=O)c1ccccc1 | -16.9% [at 23.5 µM] (inactive) |
| CC(=O)Nc1cccc(-c2ccnc3c2CC(C)(C(=O)Nc2cccc(C(F)(F)F)c2)O3)c1 (centres undefined) | -8.05% (inactive) |
| COC(=O)C[C@@H]1CC[C@H]2[C@H](COc3ccc(NC(=O)Cc4cccs4)cc3C(=O)N2C)O1 | -4.95% [at 23.5 µM] (inactive) |
| COc1ncccc1C(=O)NC1CCCc2c1cnn2-c1ccc(C)c(C)c1 (centres undefined) | -12.4% (inactive) |
| C[C@@H]1CN([C@@H](C)CO)C(=O)c2cc(NC(=O)CCCN(C)C)ccc2O[C@H]1CN(C)Cc1ccc(-c2ccccc2)cc1 | -21.1% (inactive) |
| Nc1c(C(=O)NCc2ccco2)nnn1Cc1ccccc1 | -12.2% (inactive) |
| C[C@@H]1CN([C@@H](C)CO)C(=O)c2cc(-c3ccccc3)cnc2O[C@@H]1CN(C)C(=O)c1cccc(F)c1 | -7.36% (inactive) |
| O=C(c1cccnc1)N1C[C@@H]2[C@H](c3ccccc31)[C@H](CO)N2CC1CCCC1 | -19.3% [at 23.5 µM] (inactive) |
| CN(C)c1ccc(-c2ccnc3c2CC(C)(C(=O)NCC2CC2)O3)cc1 (centres undefined) | -18.8% (inactive) |
| COCC(=O)Nc1ccc2c(c1)C(=O)N(C)[C@H]1CC[C@@H](CC(=O)NCc3ccccc3Cl)O[C@H]1CO2 | 0.812% (inactive) |
| Fc1cnc(N2CCN(c3ccccc3)CC2)nc1N1CCN(c2ccccc2)CC1 | -16.1% (inactive) |
| CC1(C)Cc2c(C#N)c(SCC(=O)c3ccccc3)nc(N3CCOCC3)c2CS1 | 3.32% (inactive) |
| Cc1ccc(S(=O)(=O)N2CC[C@@H]3[C@@H](CO)Nc4ccc(-c5cccc(C(=O)N(C)C)c5)cc4[C@@H]32)cc1 | -5.67% (inactive) |
| C[C@H](CO)N1C[C@H](C)[C@@H](CN(C)Cc2ccc(-c3ccccc3)cc2)Oc2ccc(NC(=O)C3CCCCC3)cc2C1=O | -16.4% (inactive) |
| CN1c2ccc(-c3ccccc3)cc2[C@H]2[C@H](CCN2C(=O)CN2CCOCC2)[C@H]1CO | 0.716% [at 23.5 µM] (inactive) |

Source: PubChem BioAssay AID1053117 (Broad Institute, 2014)
